Results taken from PubChem BioAssay AID1159580 (chemical genetic matrix, 2015).
The campaign covered roughly 5,500 compounds. About 2,000 (36%) were called active. Another 18% or so got no clear call; they are omitted. Cut-off read from the data, not from the text of the source: active = normalized growth mostly below about 0.91 (no sharp cut-off); inconclusive = no clear call, values can overlap the other calls; inactive = mostly above about 0.92. The list shows a part of the results.

Assay: chemical genetic growth profiling, strain panel (AID 1159580);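 note: tested at 20 µM; growth read once vehicle control cultures reached saturation at 30 °C; 1 = growth at the plate median or of vehicle wells; lower values mean less growth of the strain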
Conditions: growth OD
[1] = S. cerevisiae deletion strains, locus YAL013W, strain DEP1, hits give low values
[2] = S. cerevisiae deletion strains, locus YAL040C, strain CLN3, hits give low values
[3] = S. cerevisiae deletion strains, locus YCL061C, strain MRC1 (second series), hits give low values
[4] = S. cerevisiae deletion strains, locus YDR150W, strain NUM1, hits give low values
[5] = S. cerevisiae deletion strains, locus YDR363W, strain ESC2, hits give low values
[6] = S. cerevisiae deletion strains, locus YER002W, strain NOP16, hits give low values
[7] = S. cerevisiae deletion strains, locus YJR075W, strain HOC1, hits give low values
[8] = S. cerevisiae deletion strains, locus YMR307W, strain GAS1, hits give low values
[9] = S. cerevisiae deletion strains, locus YNL153C, strain GIM3, hits give low values
[10] = S. cerevisiae deletion strains, locus YNL175C, strain NOP13, hits give low values
[11] = S. cerevisiae deletion strains, locus YNL197C, strain WHI3, hits give low values
[12] = S. cerevisiae deletion strains, locus YNL224C, strain SQS1, hits give low values
[13] = S. cerevisiae deletion strains, locus YOR083W, strain WHI5 (second series), hits give low values
[14] = S. cerevisiae deletion strains, locus YPL055C, strain LGE1, hits give low values
[15] = S. cerevisiae deletion strains, locus YPL241C, strain CIN2, hits give low values
[16] = S. cerevisiae deletion strains, locus YGR078C, strain PAC10, hits give low values
[17] = S. cerevisiae deletion strains, locus YNL322C, strain KRE1, hits give low values
[18] = S. cerevisiae deletion strains, locus YBR229C, strain ROT2, hits give low values
[19] = S. cerevisiae deletion strains, locus YCL061C, strain MRC1, hits give low values
[20] = S. cerevisiae deletion strains, locus YDL101C, strain DUN1, hits give low values
[21] = S. cerevisiae deletion strains, locus YDL134C, strain PPH21, hits give low values
[22] = S. cerevisiae deletion strains, locus YEL061C, strain CIN8, hits give low values
[23] = S. cerevisiae deletion strains, locus YHR030C, strain SLT2, hits give low values
[24] = S. cerevisiae deletion strains, locus YHR087W, strain rtc3, hits give low values
[25] = S. cerevisiae deletion strains, locus YJR043C, strain POL32, hits give low values
[26] = S. cerevisiae deletion strains, locus YKL190W, strain CNB1, hits give low values
[27] = S. cerevisiae deletion strains, locus YLR039C, strain RIC1, hits give low values
[28] = S. cerevisiae deletion strains, locus YLR058C, strain SHM2 (second series), hits give low values
[29] = S. cerevisiae deletion strains, locus YLR085C, strain ARP6, hits give low values
[30] = S. cerevisiae deletion strains, locus YLR262C, strain YPT6, hits give low values
[31] = S. cerevisiae deletion strains, locus YML094W, strain GIM5, hits give low values
[32] = S. cerevisiae deletion strains, locus YMR219W, strain ESC1, hits give low values
[33] = S. cerevisiae deletion strains, locus YMR263W, strain SAP30, hits give low values
[34] = S. cerevisiae deletion strains, locus YNL298W, strain CLA4 (second series), hits give low values
[35] = S. cerevisiae deletion strains, locus YNR030W, strain Alg12, hits give low values
[36] = S. cerevisiae deletion strains, locus YPR135W, strain CTF4, hits give low values
[37] = S. cerevisiae strains, strain wild type, hits give low values

Measured: normalized growth

COC1(C2=NCCN2)COc2ccccc2O1 (stereo not drawn)
inactive: [1] 1 | [2] 1.01 | [3] 1.01 | [4] 1.02 | [5] 0.995 | [6] 1 | [7] 1.01 | [8] 0.998 | S. cerevisiae deletion strains, locus YNL128W, strain TEP1, hits give low values 0.995 | [9] 1.03 | [10] 1 | [11] 1.01 | [12] 1.01 | [13] 1.02 | [14] 0.996 | [15] 1.01

Nn1nnc2ccccc21
inactive: [1] 1.01 | [2] 1.02 | [3] 1.01 | [5] 1 | [6] 1.01 | [16] 1.01 | [10] 0.991 | [11] 1.01 | [12] 0.998 | [17] 1.02 | [13] 0.998 | [14] 1.02

N#CCCNc1cc(C(F)(F)F)cc(C(F)(F)F)c1
active: [7] 0.883
inactive: [1] 0.98 | [18] 0.985 | [19] 0.96 | [20] 0.986 | [21] 0.99 | [4] 0.96 | [22] 0.975 | [16] 0.947 | S. cerevisiae deletion strains, locus YGR229C, strain SMI1, hits give low values 0.981 | [23] 0.867 | [24] 0.989 | S. cerevisiae deletion strains, locus YJL187C, strain SWE1, hits give low values 0.986 | [25] 0.97 | [26] 0.981 | [27] 0.848 | [28] 1.01 | [29] 0.837 | [30] 0.844 | [31] 0.918 | [32] 0.987 | [33] 0.991 | [8] 0.903 | [9] 0.96 | [34] 0.954 | [17] 0.957 | [35] 0.902 | [14] 0.893 | [15] 0.947 | [36] 0.801 | [37] 0.991

FC(F)(F)c1cc(NC2=NCCN=C(Nc3cc(C(F)(F)F)cc(C(F)(F)F)c3)SS2)cc(C(F)(F)F)c1
inactive: [1] 1.01 | [18] 1.01 | [19] 0.997 | [20] 0.993 | [21] 0.999 | [4] 1.04 | [22] 1 | [16] 1 | [23] 0.952 | [24] 0.997 | [25] 0.993 | [7] 0.989 | [26] 1.01 | [27] 0.977 | [28] 1.01 | [29] 0.978 | [30] 0.979 | [31] 0.975 | [32] 1 | [33] 1.02 | [8] 0.916 | [9] 1.02 | [34] 1.01 | [17] 1 | [35] 0.988 | [14] 1.05 | [15] 0.99 | [36] 0.95 | [37] 1.01
